D1 ag: agonists of human D1 dopamine receptor | HEK293 T-REx D1 cells, calcium flux, agonist mode | 360,000 compounds, 1% hits | P21728 | activation, % at 2 µM; further: 0% is about no effect
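Agonism was scored from calcium flux recorded over 180 s (1 read/s) after pintool compound addition, following a 10-cycle baseline. Cells were inducible force-coupled HEK293 TREx D1, plated overnight at 30 C and loaded with no-wash calcium dye.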
TRHR enhancer: allosteric enhancers of human TRH receptor | enhancement, % at 2 µM | P34981 | AID 493056 | TRHR cells, fluo-8 calcium fluorescence, EC20 TRH enhancement | 360,000 compounds, 0.66% hits; in the data active means enhancement above about 30%; further: 0% is about no effect
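TRHR-expressing cells loaded with fluo-8 calcium dye were read kinetically (ex 480/em 530) during compound addition, then stimulated with an EC20 of TRH (10 nM final). Enhancement of the Gq-mediated intracellular calcium response was scored.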
TRHR agonist: agonists of human TRH receptor. P34981. TRHR cells, calcium flux fluo-8, FDSS agonist mode. activation, % at 2 µM. 360,000 compounds, 0.18% hits. AID 493084; further: 0% is about no effect
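TRHR-expressing cells, plated overnight in medium with 10% serum, were loaded with fluo-8 calcium dye at room temperature. After a 10 s baseline, library compound was pin-added and calcium release was recorded kinetically (ex 480/em 530) as agonist response.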
D1 PAM: potentiators of human D1 dopamine receptor; potentiation, % at 10 µM; 360,000 compounds, 0.036% hits; P21728; HEK293 TREx D1 cells, calcium flux, dopamine EC20 potentiation; in the data active means potentiation above about 30%; further: 0% is about no effect
D1 antag: human D1 dopamine receptor antagonism; P21728; HEK293 TREx D1 cells, calcium flux, dopamine EC80; stronger effect = lower value; activity change, negative = inhibition, % at 10 µM; 360,000 compounds, 3.2% hits; in the data active means activity change below about -30%; further: on the % scale 0 is the no-effect control and ±100 the full control effect
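HEK293 T-REx cells expressing inducible, force-coupled D1 receptor; no-wash Ca dye, 30–90 min RT. Cmpd → 180 s read at 1 Hz → EC80 DA → 180 s read.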
USP1-UAF1 inh: inhibitors of human USP1/UAF1 deubiquitinase; O94782; Potency, µM (series often up to 57.1 µM), for the others: at the top dose activity change, negative = inhibition, hits mostly inhibitors; 390,000 compounds, 0.23% hits; recombinant USP1/UAF1, Ub-Rhodamine cleavage fluorescence; active means well fitted inhibition curve with a large enough effect; inconclusive means small, poorly fitted or top-dose-only effect; inactive means no such curve, though single readings can be large or run the other way; further: potency means the concentration at half of the fitted maximal effect; on the % scale 0 is the no-effect control and ±100 the full control effect; nearly all actives have a fitted effect of over 60% in size
Target sequence (O94782 whole entry, looked up): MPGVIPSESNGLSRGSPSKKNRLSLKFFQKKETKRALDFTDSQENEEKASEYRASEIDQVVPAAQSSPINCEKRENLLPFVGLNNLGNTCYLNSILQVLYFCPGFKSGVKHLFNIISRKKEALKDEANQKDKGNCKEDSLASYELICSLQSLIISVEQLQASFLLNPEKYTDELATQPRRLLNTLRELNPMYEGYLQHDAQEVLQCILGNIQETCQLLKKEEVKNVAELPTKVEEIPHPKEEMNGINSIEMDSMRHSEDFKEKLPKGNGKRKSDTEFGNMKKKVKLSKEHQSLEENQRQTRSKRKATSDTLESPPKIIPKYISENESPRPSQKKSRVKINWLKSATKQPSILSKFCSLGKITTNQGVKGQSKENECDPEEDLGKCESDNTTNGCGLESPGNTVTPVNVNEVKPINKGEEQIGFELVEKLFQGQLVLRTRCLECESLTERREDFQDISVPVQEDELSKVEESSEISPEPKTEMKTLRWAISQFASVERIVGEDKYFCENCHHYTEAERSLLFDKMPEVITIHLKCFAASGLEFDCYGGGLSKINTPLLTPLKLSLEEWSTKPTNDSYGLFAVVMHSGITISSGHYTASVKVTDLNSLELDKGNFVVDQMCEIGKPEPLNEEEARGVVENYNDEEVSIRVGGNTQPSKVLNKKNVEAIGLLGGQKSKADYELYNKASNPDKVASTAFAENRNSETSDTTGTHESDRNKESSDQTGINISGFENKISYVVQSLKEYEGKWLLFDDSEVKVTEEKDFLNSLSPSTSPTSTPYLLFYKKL
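USP1/UAF1 complex (1 nM) preincubated 15 min at room temperature with compound, then Ub-Rho substrate (150 nM final) added. Kinetic fluorescence at 480/540 nm over 6 reads at 60 s intervals; 50 mM HEPES pH 7.8, 0.5 mM EDTA, 0.1 mg/ml BSA, 1 mM TCEP, 0.01% Tween-20.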
* hit, by the source's call; ? = inconclusive; · = not tested or not shown. Hits are enriched below; roughly 4.4% of the tested compounds scored in any of these assays. Unless noted, no stated cut-off is given here; in the data, active means activation above about 30%; inactive means the rest.

SMILES | D1 ag | TRHR enhancer | TRHR agonist | D1 PAM | D1 antag | USP1-UAF1 inh
O=C(CSc1cccc[n+]1[O-])CSc1cccc[n+]1[O-] | 0.8 | 5.7 | 0.9 | -0.4 | -3.0 | -16.8%
Cc1ccc2cccc(NC(=O)c3ccc(-c4cccc(Cl)c4)o3)c2n1 | -0.2 | -0.5 | 4.3 | 2.4 | 3.9 | -12.3%
COc1ccc(CCNC(=O)c2ccc3c(c2)c(C)c(C)n3Cc2ccc(F)cc2)c(OC)c1OC | 2.9 | -4.2 | -0.2 | -6.7 | -54.6* | -19.6%
COc1ccc(-c2nc(CN(Cc3cnn(C)c3)C(C)C)c(C)o2)c(OC)c1 | 0.5 | 7.2 | 0.2 | -1.5 | -31.1* | -3.9%
Cc1cc(C)c(N)c(C(=O)O)c1 | 0.8 | 37.7* | 1.1 | -3.9 | 25.0 | -23.7%
NC1=NC(=O)C(=Cc2ccccc2)S1 | · | · | · | · | · | 2.8%
CCc1ccc(C(=O)c2cn(CC(=O)NC3CCCCC3)c3nc(C)ccc3c2=O)cc1 | 1.8 | 0.6 | 0.0 | 4.0 | 9.7 | -12.8%
COc1ccc2c(c1)CC/C2=N\OC(=O)c1ccccc1C | 2.1 | -1.7 | 0.8 | -4.3 | -2.1 | 3.8%
NC(=O)c1c(NC(=O)CS(=O)(=O)c2ccc(Cl)cc2)sc2c1CCCC2 | 0.0 | 1.1 | -0.7 | -1.6 | · | ?
CCc1ccc(N2CCn3c2nc2c3c(=O)n(Cc3ccc(F)cc3)c(=O)n2C)cc1 | 11.0 | -5.1 | 0.4 | -6.0 | -45.9* | -31.5%
Cc1ccc(S(=O)(=O)c2cc3cc(C(=O)O)ccc3oc2=O)cc1 | 0.6 | 8.3 | -0.7 | -1.2 | 2.4 | ?
COC(=O)c1ccccc1NC(=O)c1ccco1 | 1.0 | -3.0 | 0.2 | -4.5 | -33.7* | 4.0%
Cc1cc2oc(C(=O)Nc3ccc(S(=O)(=O)N(C)Cc4ccccc4)cc3)cc(=O)c2cc1C | 1.0 | 30.9* | 0.1 | 5.1 | 1.1 | -0.3%
O=C(CSc1nnc(-c2ccc(O)cc2)o1)c1ccc(Br)cc1 | 38.5* | 3.5 | 1.7 | -1.6 | 30.1 | -12.6%
COc1cc(OC)c(NC(=O)Nc2nnc(N(C)C3CCCCC3)s2)cc1Cl | -1.1 | -3.2 | 0.2 | 0.2 | 3.9 | ?
COc1cc(CNC(=O)CSCc2nc3cccnc3n2C2CCCCC2)cc(OC)c1OC | 1.0 | -4.6 | -0.6 | -2.5 | -27.8 | -11.9%
Cc1ccc(OCC(O)CN2CCN(Cc3ccc4c(c3)OCO4)CC2)cc1C (centres undefined) | 14.2 | 19.0 | 0.5 | -2.6 | -6.8 | -9.7%
O=c1nc2n(c3ccccc13)Cc1ccccc1-2 | 2.7 | 7.9 | 0.0 | -3.6 | 5.8 | ·
CCCN(C(=O)CCOc1ccc(C(C)(C)C)cc1)c1c(N)n(Cc2ccccc2)c(=O)[nH]c1=O | 2.9 | 0.1 | -0.3 | -11.4 | -49.9* | -1.5%
CCOC(=O)Cc1cc(=O)[nH]c(/N=C(\N)Nc2ccc(C)cc2C)n1 | 3.6 | -3.3 | 0.1 | -31.5 | -38.0* | 5.9%
CCN(C(=O)COC(=O)c1c(C)nsc1NC)c1ccccc1 | 30.9* | -5.8 | -0.2 | · | -2.7 | -21.0%
CC(=O)Nc1ccc(NC(=O)C(C)OC(=O)/C(C#N)=C/c2ccc(N(C)C)cc2)cc1 (centres undefined) | 83.8* | -2.2 | 23.8 | -2.9 | -5.5 | 159.8%
CCOc1ccc(Nc2nc(-c3cccc(Cl)c3)c3c(n2)-c2ccccc2OC3)cc1 | 6.5 | -1.8 | 1.1 | -0.3 | 3.2 | -5.5%
Cn1c(-c2ccc(F)cc2)cnc1NCc1cccc(F)c1 | 1.1 | 3.8 | -0.3 | -11.9 | -10.1 | -17.6%
COc1cccc(CNc2sc3c(c2C(=O)Nc2ccc(OC)cc2OC)CCC3)c1 | 0.6 | -3.2 | -0.2 | 3.5 | 3.9 | -34.0%
SMILES | D1 ag | TRHR enhancer | TRHR agonist | D1 PAM | D1 antag | USP1-UAF1 inh
COc1ccccc1CN1CCCCC1C(=O)O (centres undefined) | 3.9 | 40.9* | 0.5 | 4.7 | -7.2 | -19.7%
Cc1ccc(CN=c2c([N+](=O)[O-])nn(-c3cccc(Cl)c3)n2O)cc1 | 3.6 | -0.7 | -1.3 | -5.0 | -33.6* | -11.7%
CCN(CC)S(=O)(=O)c1ccc(O)c(C(=O)OCC(=O)NC2CCCC2)c1 | -0.5 | -10.4 | 0.2 | -8.9 | -65.9* | -19.7%
CCc1ccccc1NC(=O)CSc1nncn2c1cc1oc(C)cc12 | 6.2 | -1.5 | 0.6 | -6.5 | 3.2 | -12.0%
Clc1ccc(CSc2ccc(-c3cccs3)nn2)cc1 | 16.6 | 6.6 | -0.1 | -8.7 | -14.9 | -14.6%
CCNC(=O)NC(=O)CN(C)c1ccccc1 | 1.3 | 34.2* | -0.3 | -5.5 | -13.5 | -3.0%
Cc1cc(=O)n(CC(=O)NCCC(C)C)c2c1c(C)nn2C | 7.9 | -2.1 | 0.3 | -5.0 | -25.6 | -20.8%
Cc1cc(NC(=O)C2CC(c3ccc(F)cc3)=NO2)n(-c2ccccc2)n1 (centres undefined) | 0.8 | -3.4 | 0.2 | · | -63.9* | -19.0%
COc1cc2cc(CNc3ccccc3)c(=O)n(CC(=O)Nc3cccc(Cl)c3C)c2cc1OC | 7.3 | -0.4 | 28.2 | -3.4 | -5.7 | ?
O=C(CCCn1c(=O)c2sccc2n(Cc2c(F)cccc2Cl)c1=O)NCc1ccccc1 | 1.8 | -1.6 | -1.2 | 0.6 | -14.5 | -18.6%
CCOc1ccc(-c2nnc(SCC(=O)Nc3cccc(Cl)c3C)o2)cc1 | 21.7 | -0.2 | 1.4 | 0.1 | -35.2* | -21.4%
N#CC(c1ccc(Cl)cc1)c1ccc2c(C(F)(F)F)cc(C(F)(F)F)nc2n1 (centres undefined) | 4.0 | 6.1 | -0.4 | 31.6* | 11.1 | -14.8%
O=S(=O)(c1ccc(Br)cc1)c1nc(-c2cccs2)oc1SCc1ccccc1F | 16.3 | -3.5 | 1.0 | 0.9 | -2.6 | -20.1%
CN1CCN(c2ccc(NC(=O)c3ccc(-c4ccccc4F)o3)cc2)CC1 | 5.4 | 9.0 | 0.6 | -18.9 | -96.3* | -13.6%
CN(C)c1ccc(/C=C2\CCC/C(=C\c3ccccc3)C2=O)cc1 | 90.8* | -4.8 | 24.2 | 0.5 | -18.9 | 31.6µM*
COc1ccc(NC(=S)N(Cc2ccc(C)cc2)Cc2ccccn2)cc1 | 0.5 | 2.7 | -0.5 | -3.0 | -30.6* | -17.3%
Clc1ccccc1-c1nnc(SCc2nc(-c3ccccc3)no2)n1-c1ccccc1 | 5.5 | -7.8 | 0.5 | -3.7 | 2.9 | -37.3%
